Bioassay records as filed in PubChem.
Only some compounds are listed: those with a hit (about 1.6% of all), similar ones and a draw of the others.
Yeast superoxide: caloric restriction mimetics inhibiting age-related superoxide in yeast; superoxide response (% of plate mean), % at 10 µM; 330,000 compounds, 0.18% hits; S. cerevisiae aged cells, superoxide DHE fluorescence; active compounds read low;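 active = superoxide response under a set limit, about three screen SD below normal, cut at about 65% in these data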;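 note: yeast aged for seven days with compound at 30 °C before DHE staining; 100% = average MFI of all compound-treated wells on the plate with controls excluded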
NALP1 yeast inh: blocks the NALP1 inflammasome reconstituted in yeast; S. cerevisiae NALP1/ASC/caspase-1 growth, X-gal OD620, 72 h; inhibition, % at 10 µM; 280,000 compounds, 0.61% hits; in the data active = inhibition mostly above about 24%, no sharp cut-off; inactive = mostly below about 32%
NALP3 yeast inh: inhibitors of NALP3 inflammasome in yeast; Yeast reconstituted NLRP3/ASC/caspase-1, beta-gal luminescence, 24 h; inhibition, % at 10 µM; 330,000 compounds, 0.39% hits;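 active = inhibition of 50% or more; inactive = inhibition below 50%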;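 note: plate controls were induced DMSO wells for no effect and uninduced yeast grown without galactose for full effect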
V-ATPase pH: yeast V-ATPase proton transport regulation by pHLuorin | S. cerevisiae, pHLuorin cytosolic pH fluorescence | response, % at 10 µM | 350,000 compounds, 0.37% hits | AID 504577; in the data active = response mostly above about 7.3%, no sharp cut-off; inactive = mostly below about 5.4%; note: actives read high
PERK inhibitor: inhibitors of human PERK kinase; Q9NZJ5; CHO PERK-DD fusion, SEAP luminescence translation reporter; inhibition, % at 5.6 µM; 220,000 compounds, 0.17% hits; AID 1416;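 active = inhibition above the mean inhibition of all tested compounds plus 3 SD, set separately per screening campaign, cut at about 2.9% in these data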;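 note: PERK kinase domain activated by AP20187 dimerizer at 100 nM; 0% = DMSO with dimerizer and 100% = rapamycin at 8.4 µM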
Target sequence (Q9NZJ5 whole entry, looked up, the tested form may be a part): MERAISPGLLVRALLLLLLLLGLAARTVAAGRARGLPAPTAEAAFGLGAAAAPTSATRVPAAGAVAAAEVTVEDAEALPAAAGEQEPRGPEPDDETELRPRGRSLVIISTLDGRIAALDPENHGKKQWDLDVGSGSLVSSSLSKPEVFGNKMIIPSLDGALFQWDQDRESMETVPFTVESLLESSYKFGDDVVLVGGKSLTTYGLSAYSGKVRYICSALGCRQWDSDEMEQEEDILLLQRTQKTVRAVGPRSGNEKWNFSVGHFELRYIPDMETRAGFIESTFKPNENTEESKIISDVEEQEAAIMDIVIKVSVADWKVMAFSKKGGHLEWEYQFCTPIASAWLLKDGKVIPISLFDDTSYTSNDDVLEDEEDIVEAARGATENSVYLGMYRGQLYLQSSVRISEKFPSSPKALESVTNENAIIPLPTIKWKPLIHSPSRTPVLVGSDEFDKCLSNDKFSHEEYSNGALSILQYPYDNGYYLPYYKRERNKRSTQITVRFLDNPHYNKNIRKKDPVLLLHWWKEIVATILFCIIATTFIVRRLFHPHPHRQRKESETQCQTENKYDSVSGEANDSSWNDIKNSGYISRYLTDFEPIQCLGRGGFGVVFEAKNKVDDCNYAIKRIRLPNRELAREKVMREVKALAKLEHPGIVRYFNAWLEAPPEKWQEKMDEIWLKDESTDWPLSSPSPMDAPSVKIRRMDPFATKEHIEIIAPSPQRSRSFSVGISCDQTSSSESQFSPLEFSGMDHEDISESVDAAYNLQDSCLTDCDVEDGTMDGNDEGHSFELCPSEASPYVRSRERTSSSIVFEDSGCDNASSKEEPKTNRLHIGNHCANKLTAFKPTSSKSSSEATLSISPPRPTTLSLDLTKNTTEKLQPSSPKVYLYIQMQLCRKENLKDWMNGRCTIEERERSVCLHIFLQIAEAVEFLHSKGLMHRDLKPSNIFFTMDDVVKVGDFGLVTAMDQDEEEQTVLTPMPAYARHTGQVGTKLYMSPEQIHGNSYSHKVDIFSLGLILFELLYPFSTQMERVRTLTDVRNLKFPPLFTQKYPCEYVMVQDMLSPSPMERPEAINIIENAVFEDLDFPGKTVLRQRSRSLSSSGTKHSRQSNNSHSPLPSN
Rce1 inh: inhibitors of yeast Ras-converting enzyme; yeast membranes, quenched prenylated peptide cleavage fluorescence; calls only; 290,000 compounds, 0.27% hits; AID 2563;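 active = fall in fluorescence gain of 50% or more versus controls, with final raw signal at or below 3038400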;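 note: plate controls were neutral control wells for no effect and wells lacking membranes for full effect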
NALP3 yeast conf: NALP3 inhibition confirmation in yeast; shares compounds with NALP3 yeast inh; yeast expressing human NALP3, luminescence; inhibition, % at 10 µM; 1,300 compounds, 81% hits; AID 435006; in the data active = inhibition above about 48%
Casp1-ASC yeast: counter-screen for NALP3 inhibitors: yeast caspase-1-ASC | shares compounds with NALP3 yeast inh | yeast expressing Caspase-1-ASC, luminescence counter screen | inhibition, % at 10 µM | 1,000 compounds, 66% hits | AID 488784
NALP3 yeast rt: retest-confirmed inhibitor of NALP3 in yeast. shares compounds with NALP3 yeast inh. yeast expressing human NALP3, luminescence read-out. inhibition, % at 10 µM. 1,000 compounds, 53% hits. AID 488794
VATPase regulator: regulators of yeast V-ATPase proton transport | shares compounds with V-ATPase pH | S. cerevisiae pHLuorin cytosolic pH | response, % at 10 µM | 980 compounds, 2% hits | AID 602197; in the data active = response above about 24%;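 note: plate controls were vehicle wells for no effect and positive control wells for full effect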
* = called active by the depositor; i = inactive; x = no result given; + = active, no number. Cut-off read from the data, not from the text of the source, unless noted: active = inhibition above about 50%; inactive = the rest.

SMILES	Yeast superoxide	NALP1 yeast inh	NALP3 yeast inh	V-ATPase pH	PERK inhibitor	Rce1 inh	VATPase regulator	others
C[C@@H]1C=C[C@](Cc2ccccc2)(C(=O)NCC2CC2)N1C(=O)c1ccccc1	105	16	8	11*	0	i	0
CN(C(=O)COC(=O)c1ccc(Cl)cc1N)C1CCS(=O)(=O)C1 (stereo unspecified)	91	5	-1	11*	2	i	-1
O=C(OCc1cn([C@H]2CN(C(=O)C3CCCCC3)[C@@H](c3ccccc3)C[C@@H]2O)nn1)c1ccccc1	x	x	x	-1	x	x	x
Cc1nn(C)c(C(=O)N/N=C/c2ccncc2)c1Cl	94	10	6	1	x	x	x
Cc1sc(N=Nc2ccc(N(C)C)cc2)[n+]([O-])c1C	x	x	x	3	x	x	x
C[C@H]1CN([C@@H](C)CO)S(=O)(=O)c2ccc(/C=C/c3ccccc3)cc2O[C@H]1CN(C)C(=O)NC1CCCCC1	x	x	x	-3	x	x	x
Cc1cc(-c2ccccc2)nc(N(C)NC(=O)c2ccc(Cl)cc2)c1S(C)(=O)=O	106	3	20	18*	1	i	-3
Cc1cnnc2c1-c1no[n+]([O-])c1CC2	115	10	2	14*	0	i	0
CCCc1nc2sc3c(c2c(=O)n1NC(=O)CCC(=O)O)CCCC3	106	32	10	8.6*	1	i	-4
COc1cccc(-n2c(CCn3nc(C)c([N+](=O)[O-])c3C)n[nH]c2=S)c1	94	20	10	9.7*	0	i	-2
COc1ccc2cc3cc(C(=O)NCCN4CCN(c5ccccc5F)CC4)oc3nc2c1	97	-4	53*	-7	-2	i	x	NALP3 yeast conf=16
CC(=O)c1ccc(NC(=O)CN2CCC(NC(=O)c3ccccc3C)CC2)cc1	x	x	x	8.2*	x	x	-1
COc1cc2c(cc1OC)C1CCc3cc4c(cc3C1N=C2)OCO4 (stereo unspecified)	x	x	x	-3	x	x	x
O=S(=O)(c1ccccc1)N1CCN=C1SCc1ccc(Cl)cc1	101	-1	26	1	0	i	x
C[C@@H]1CCCCO[C@H](CN(C)C(=O)Cc2ccccc2)[C@H](C)CN([C@@H](C)CO)C(=O)c2cc(NC(=O)Nc3ccc(F)cc3)ccc2O1	x	x	x	0	x	x	x
O=C(COc1ccc([N+](=O)[O-])cc1)NNC(=O)C1COc2ccccc2O1 (stereo unspecified)	x	x	x	1	x	x	x
O=C1CN(C(=O)CSc2nc3ccccc3c(=O)n2CC2CCCO2)c2ccccc2N1 (stereo unspecified)	87	8	14	11*	1	i	-1
Nc1nnc(SCC(=O)Nc2ccc(N3CCOCC3)c(Cl)c2)s1	110	8	14	7.4*	x	i	-1
O=C(NCCCNC(=O)c1ccc(F)cc1)c1ccc(F)cc1	103	4	13	4	x	i	1
CCCn1c(/C=C/c2ccco2)nc2ccccc21	104	36	-14	0	-1	i	x
CC1=NOC(=O)/C1=C/c1ccc2c(c1)OCO2	82	10	-9	11*	0	i	-31
O=C(O)CCC(=O)NCC(=O)c1ccc(F)cc1	110	-9	12	9	0	i	-1
CCOc1ncnc2c1oc1nc(CC(C)C)c3c(c12)CC(C)(C)OC3	83	14	14	1	0	i	x
CCOc1ccc(NC(=O)C2CC(=O)N3CCCN=C3S2)cc1 (stereo unspecified)	107	-4	16	1	0	i	x
COc1ccc(-c2ccc(CN3C(C(C)C)C(=O)N(Cc4cn(Cc5ccco5)nn4)CCS3(=O)=O)cc2)cn1 (stereo unspecified)	x	x	x	0	x	x	x
SMILES	Yeast superoxide	NALP1 yeast inh	NALP3 yeast inh	V-ATPase pH	PERK inhibitor	Rce1 inh	VATPase regulator	others
O=C(COC(=O)c1cccc(S(=O)(=O)N2CCOCC2)c1)NC1CCCCC1	x	x	x	0	x	x	x
Cc1ccc(Cl)cc1N1CCN(C(=O)CNC(=O)c2ccc(Br)o2)CC1	114	x	36	8.1*	x	x	6
CCCN(CC(=O)Nc1ccccc1OC)C(=O)CN1C(=O)NC(C)(C)C1=O	x	x	x	-1	x	x	x
O=C(CCS(=O)(=O)c1ccccc1)N(CCCN1CCOCC1)c1nc2c(F)cccc2s1	77	x	57*	-4	x	i	x	NALP3 yeast conf=72*;Casp1-ASC yeast=43;NALP3 yeast rt=53*
CCOC(=O)Cn1c(=O)c(-c2ccccc2N)nc2ccccc21	89	1	16	-3	x	i	0
O=C(CCCC(=O)N(c1ccc(F)cc1)C(C(=O)NC1CCCC1)c1ccc(O)cc1)Nc1ccccn1 (stereo unspecified)	102	-1	14	11*	x	i	1
FC(F)(F)c1cc(-c2ccccc2)nc(NCc2cccnc2)n1	124	10	54*	20*	0	i	x	NALP3 yeast conf=24
NCCCSC1=NCCCN1	99	5	7	0	1	i	2
COc1ccc2c(c1)OC13CCN(C)CC1C2C(C(=O)c1ccc(F)cc1)C(=O)N3 (stereo unspecified)	94	24	14	-5	0	i	x
COc1ccc(CN2C(=O)C(CC(=O)NCCCN(C)C)CC(C(=O)N(C)C)=C2C)cc1 (stereo unspecified)	x	x	x	2	x	x	x
Cc1ccc(C(=O)N2CC3(C)CN(C(=O)c4ccc(C)cc4)CC(C)(C2)C3=O)cc1	105	27	6	-2	0	i	x
O=C(Cn1c(-c2ccccc2)noc1=O)Nc1ccc(S(=O)(=O)N2CCOCC2)cc1	137	23	5	2	0	i	x
Cc1nc2ccc(NC(=O)c3cccs3)cc2s1	126	-4	65*	1	x	i	x	NALP3 yeast conf=77*;Casp1-ASC yeast=62*;NALP3 yeast rt=71*
COc1ccc(CN(CC(=O)NCCc2ccccc2)C(=O)CCC(=O)Nc2cc(C)ccn2)cc1	107	9	-4	-5	x	i	x
COc1ccccc1N1CCN(C(=O)C2CCN(S(=O)(=O)c3ccc4c(c3)CC(C)N4C(=O)C3CC3)CC2)CC1 (stereo unspecified)	110	1	9	14*	x	i	1
COc1ccc(N2CCN(C(=O)c3ccc(S(=O)(=O)N4CCCCCC4)cc3)CC2)cc1	x	x	12	13*	x	x	-1
Cc1cc(OCCCC(=O)NC2=NCCS2)ccc1Cl	100	12	13	9.5*	1	i	-2
COc1ncnc2c1ncn2CCCN1CCN(C(=O)C2CC2)CC1	x	x	x	3	x	x	x
O=C1CC(=O)C(n2cncn2)C(c2ccc(Cl)cc2)C1 (stereo unspecified)	102	35	-2	7.5*	1	i	2
Cc1c(NC(=O)COC(=O)C2(c3ccccc3F)CCCC2)c(=O)n(-c2ccccc2)n1C	81	-1	-1	11*	0	i	-2
COc1ccc(S(=O)(=O)N(C)C[C@H]2OCc3cnnn3CCCC(=O)N([C@@H](C)CO)C[C@H]2C)cc1	x	x	x	-3	x	x	x
